Data taken from PubChem BioAssay (EPA / NIEHS).
Inconclusive results are not listed. The source made the active and inactive calls. The calls were made as follows: active = hit-call score of the fitted dose curve at least 0.9, where 1 is the maximum; inconclusive = response in the unintended direction; inactive = score below 0.9.

Columns and labels:
[1] = TOX21_p53_BLA_p2_viability: Viability Assessment in the Tox21 HCT-116 p53 Agonism Beta-lactamase Assay, Phase 2 (AID 2283591);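 also: actives lower the ATP signal meaning cytotoxicity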
How it was run: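 Cytotoxicity readout: CellTiter-Glo ATP luminescence, 30 min at room temperature, after the beta-lactamase read. Cells were HCT116 exposed 16 h at 37C to compounds pin-transferred at 217-fold dilution from DMSO stocks.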

[2] = biological target: Cellular tumor antigen p53 (Homo sapiens) (UniProt P04637); assay: TOX21_p53_BLA_p2_ratio: Tox21 HCT-116 p53 Agonism Beta-lactamase Assay, Ratio, Phase 2 (AID 2283592)
How it was run: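 First, HCT116 reporter cells settle for 5 h at 37C. Next, DMSO compound solutions are pinned in (217-fold dilution) and left 16 h. Finally, CCF4-AM substrate is loaded 2 h at room temperature and the 460/530 nm ratio read.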

[3] = TOX21_p53_BLA_p3_viability: Viability Assessment in the Tox21 HCT-116 p53 Agonism Beta-lactamase Assay, Phase 3 (AID 2283593);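 also: cells exposed to compound for 16 h before reading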
How it was run: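 Cellular ATP was quantified by CellTiter-Glo luminescence, read after 30 min at room temperature. Beforehand, HCT116 cells (4000/well) received compound 5 h post-seeding, 217-fold diluted from DMSO, then incubated 16 h at 37C.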

[4] = biological target: Cellular tumor antigen p53 (Homo sapiens) (UniProt P04637); assay: TOX21_p53_BLA_p3_ratio: Tox21 HCT-116 p53 Agonism Beta-lactamase Assay, Ratio, Phase 3 (AID 2283596)
How it was run: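 Cells were seeded at 4000/well, rested 5 h at 37C, then dosed with DMSO compound solutions (217-fold dilution) for 16 h. CCF4-AM substrate was loaded for 2 h at room temperature, and the 460/530 nm emission ratio was fitted for gain of signal versus DMSO.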

[5] = TOX21_p53_BLA_p4_viability: Viability Assessment in the Tox21 HCT-116 p53 Agonism Beta-lactamase Assay, Phase 4 (AID 2283597);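 also: hits lower the luminescence signal meaning cytotoxicity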
How it was run: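 4000 HCT116 cells per well; 5 h attachment; compounds from DMSO, 217-fold dilution; 16 h at 37C. Then CCF4-AM, 2 h RT, followed by CellTiter-Glo, 30 min RT, luminescence. Decrease = cytotoxicity.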

[6] = biological target: Cellular tumor antigen p53 (Homo sapiens) (UniProt P04637); assay: TOX21_p53_BLA_p5_ratio: Tox21 HCT-116 p53 Agonism Beta-lactamase Assay, Ratio, Phase 5 (AID 2283599)
How it was run: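 Beta-lactamase reporter ratio (blue 460 nm over green 530 nm, 405 nm excitation) after 2 h CCF4-AM loading, in HCT-116 cells exposed 16 h at 37 C to compounds pinned at 217-fold dilution. Increases relative to DMSO baseline scored.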

[7] = TOX21_p53_BLA_p5_viability: Viability Assessment in the Tox21 HCT-116 p53 Agonism Beta-lactamase Assay, Phase 5 (AID 2283600)
How it was run: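 Decreased CellTiter-Glo luminescence denotes lost viability. Exposure: 16 h at 37C, 5% CO2, with compounds from DMSO stocks diluted 217-fold in wells of 4000 cells.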

[8] = biological target: Cellular tumor antigen p53 (Homo sapiens) (UniProt P04637); assay: TOX21_p53_BLA_p4_ratio: Tox21 HCT-116 p53 Agonism Beta-lactamase Assay, Ratio, Phase 4 (AID 2283601)
How it was run: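 Signal is the blue/green (460nm/530nm) ratio of cleaved versus uncleaved CCF4-AM substrate, read after 2 h substrate loading. Cells were HCT116 carrying the p53-responsive beta-lactamase reporter, dosed 16 h at 37C, 5% CO2; CellTiter-Glo measured in parallel.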

Measured: AC50

Cellular tumor antigen p53 (Homo sapiens), sequence (P04637 whole entry, looked up): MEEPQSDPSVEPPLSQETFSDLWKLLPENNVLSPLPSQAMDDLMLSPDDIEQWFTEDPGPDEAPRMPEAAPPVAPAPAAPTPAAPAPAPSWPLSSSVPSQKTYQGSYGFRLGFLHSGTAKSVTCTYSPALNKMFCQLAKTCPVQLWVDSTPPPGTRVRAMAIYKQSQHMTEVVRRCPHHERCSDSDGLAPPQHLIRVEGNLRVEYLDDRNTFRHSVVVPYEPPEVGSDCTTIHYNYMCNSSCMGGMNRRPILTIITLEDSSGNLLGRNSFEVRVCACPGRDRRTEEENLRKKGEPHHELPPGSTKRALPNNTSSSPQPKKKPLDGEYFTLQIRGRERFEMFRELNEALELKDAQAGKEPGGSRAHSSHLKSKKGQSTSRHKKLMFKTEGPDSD

CCN(CC)CCOc1ccc(Cc2ccccc2)cc1
active: [1] 42.2 µM | [5] 33.8 µM
inactive: all other assays above

CCCCc1oc2ccc(NS(C)(=O)=O)cc2c1C(=O)c1ccc(OCCCN(CCCC)CCCC)cc1
inactive: [2] | [6] | [7]
active: [1] 34.7 µM | [3] 34.6 µM | [4] 43.7 µM | [5] 23.7 µM | [8] 43.1 µM

CNCCCC1c2ccccc2C=Cc2ccccc21
inactive: all assays above

CCc1c2c(nc3ccc(OC(=O)N4CCC(N5CCCCC5)CC4)cc13)-c1cc3c(c(=O)n1C2)COC(=O)[C@]3(O)CC
active: [2] 5.56 µM | [4] 5.37 µM | [6] 7.41 µM | [8] 11.3 µM
inactive: all other assays above

Cc1c(Cl)cccc1Nc1ncccc1C(=O)O
inactive: all assays above

Nc1c(N=Nc2ccc(-c3ccc(N=Nc4cc(S(=O)(=O)O)c5ccccc5c4N)cc3)cc2)cc(S(=O)(=O)O)c2ccccc12
inactive: all assays above

NCCS
inactive: all assays above

CCC(=O)O[C@]1(C(=O)SCF)[C@H](C)C[C@H]2[C@@H]3C[C@H](F)C4=CC(=O)C=C[C@]4(C)[C@@]3(F)[C@@H](O)C[C@@]21C
inactive: all assays above

CN1CC(=O)N/C1=N/C(=O)Nc1cccc(Cl)c1
inactive: all assays above

O=C(/C=C/c1ccc([N+](=O)[O-])cc1)c1ccccc1
inactive: all assays above

Nc1ccc(S(=O)(=O)Nc2ccc(Cl)nn2)cc1
inactive: all assays above

Cc1cccc(C)c1OCC(=O)N[C@@H](Cc1ccccc1)[C@@H](O)C[C@H](Cc1ccccc1)NC(=O)[C@H](C(C)C)N1CCCNC1=O
active: [5] 37.5 µM
inactive: all other assays above

OC1(c2ccc(Cl)c(C(F)(F)F)c2)CCN(CCCC(c2ccc(F)cc2)c2ccc(F)cc2)CC1
active: [1] 12.8 µM | [2] 19.6 µM | [3] 30.7 µM | [4] 40.1 µM | [5] 20 µM | [6] 43.2 µM | [7] 37.6 µM | [8] 34.1 µM

Cc1ncc(C[n+]2csc(CCOP(=O)(O)O)c2C)c(N)n1
inactive: all assays above

CC1(COc2ccc(CC3SC(=O)NC3=O)cc2)CCCCC1 (configuration not stated)
active: [1] 28.8 µM | [2] 36.7 µM | [3] 35.1 µM | [4] 27.1 µM | [5] 18.6 µM | [6] 27.6 µM | [7] 21.6 µM | [8] 34.7 µM

CO[C@H]1/C=C/O[C@@]2(C)Oc3c(C)c(O)c4c(O)c(c(/C=N/N5CCN(C6CCCC6)CC5)c(O)c4c3C2=O)NC(=O)/C(C)=C\C=C\[C@H](C)[C@H](O)[C@@H](C)[C@@H](O)[C@@H](C)[C@H](OC(C)=O)[C@@H]1C
active: [1] 33.8 µM | [2] 43.8 µM | [3] 35.3 µM | [4] 42.8 µM | [5] 37.2 µM | [6] 43.2 µM | [7] 42.8 µM | [8] 36.8 µM

OCCN1CCN(CCCN2c3ccccc3Sc3ccc(Cl)cc32)CC1
active: [5] 15.8 µM
inactive: all other assays above

CNC[C@H](O)c1ccc(O)c(O)c1
inactive: all assays above

CC(C)OC(=O)CCCCC(=O)OC(C)C
active: [2] 60.5 µM | [6] 71.9 µM | [8] 69 µM
inactive: all other assays above
